HT1080 IDH1KD tx: qHTS for induction of synthetic lethality in tumor cells producing 2HG: qHTS for the HT-1080-IDH1KD cell line; HT-1080 IDH1 knockdown viability, ATP luminescence, 48 h; Potency, µM (titrated, usually from 46.1 µM), without a hit: at the top dose activity, negative = toxicity, usual class: cytotoxic; actives 2% (n = 360,000); AID 686971, 2013;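 further: potency means the concentration at half of the fitted maximal effect; 0% = DMSO wells and -100% = cell-free medium wells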
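In this qHTS, HT-1080 cells depleted of IDH1 are exposed for 48 h at 37 °C to compound titrations. Toxicity is scored from CellTiter-Glo luminescence, with DMSO as full viability and medium alone as none.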
IL-1B inflam inh: qHTS for Inhibitors of Inflammasome Signaling: IL-1-beta AlphaLISA Primary Screen; THP-1 LPS/ATP IL-1B secretion, AlphaLISA, 16 h; hits give low values; activity change, % at 57.5 µM; actives 4.7% (n = 360,000); AID 743279, 2014; in the data active means activity change below about -50%; inconclusive means mostly about -30% to -49%
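THP-1 cells pretreated 1 hr with compounds (up to 57.5 uM final), then stimulated with LPS (250 ng/mL final) plus ATP (1.25 mM final); secreted IL-1B measured by AlphaLISA after 16 hr, decreased signal indicating inhibition.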
DT40 TDP1 CPT: qHTS for Inhibitors of human tyrosyl-DNA phosphodiesterase 1 (TDP1): qHTS in cells in presence of CPT; Potency, µM (titrated, usually from 46.2 µM), inactives show at the highest dose activity change, negative = growth inhibition, most hits filed as inhibitors; chicken DT40 Tdp1-/-;hTDP1 cells + 20 nM CPT, ATP luminescence, 48 h; actives 12% (n = 420,000); further: potency means the concentration at half of the fitted maximal effect; nearly all actives have a fitted effect of over 55% in size
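Chicken DT40 Tdp1-/- cells complemented with human TDP1, 400 cells/well, exposed to compounds plus 20 nM camptothecin for at least 48 h at 37 C; viability read as ATP content by CellTiter-Glo luminescence.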
TDP1 cell noCPT: qHTS for Inhibitors of human tyrosyl-DNA phosphodiesterase 1 (TDP1): qHTS in cells in absence of CPT; AID 686978, 2013; actives 15% (n = 420,000); DT40 Tdp1-/- hTDP1 cells, no CPT, ATP luminescence, 48 h; Potency, µM (highest dose often 46.2 µM), inactives show top-dose activity change, negative = growth inhibition, most hits filed as inhibitors; further: potency means the concentration at half of the fitted maximal effect; nearly all actives have a fitted effect of over 55% in size
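DT40 Tdp1-/-;hTDP1 cells, no CPT (DMSO vehicle only), 400 cells/well; compounds pin-transferred; ≥48 hr, 37 °C; CellTiter-Glo 30 min RT dark, luminescence read.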
HT1080NT lethal: qHTS for induction of synthetic lethality in tumor cells producing 2HG: qHTS for the HT-1080-NT fibrosarcoma cell line | HT-1080-NT fibrosarcoma viability, CellTiter-Glo ATP luminescence, 48 h | Potency, µM (highest dose often 46.1 µM), for inactives: top-dose activity, negative = less viability, usual class: cytotoxic | actives 1.6% (n = 360,000);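 further: NT is the 2HG producing partner of a matched IDH1 knockdown line; potency means the concentration at half of the fitted maximal effect; 0% = DMSO-treated cells and -100% = media-only wells without cells; nearly all actives have a fitted effect of over 55% in size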
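A 48-hour cytotoxicity screen used HT-1080-NT cells plated 2 hours before compound delivery. ATP-based CellTiter-Glo luminescence measured viability, normalized to DMSO and no-cell controls.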
* marks the source's active call; other numbers are inactive results; ? = inconclusive; . = no result shown. Sampled rows, rich in hits. Any-hit rate of the full collection: about 19%. Unless noted, the call rests on the fitted dose curve; in most records, active means well fitted curve in the direction sought with a large enough effect; inconclusive means small, poorly fitted or top-dose-only effect, or another doubt; inactive means no such curve, though single readings can be large; an effect the other way counts as inactive or inconclusive. Unless noted, on the % scale 0 is the no-effect control and ±100 the full control effect.

SMILES	HT1080 IDH1KD tx	IL-1B inflam inh	DT40 TDP1 CPT	TDP1 cell noCPT	HT1080NT lethal
O=C(Cc1ccc(Cl)cc1)Nc1ccc(-c2cc3ccccc3oc2=O)c(Cl)c1	6.5µM*	23	5.2µM*	2.9µM*	6.5µM*
CC(Oc1ccc(F)cc1)c1ccnc2nc(/N=C/N(C)C)nn12 (centres undefined)	2%	25	-2%	-7%	4%
CCOC(=O)N1CCN(C(=O)CCS(=O)(=O)c2ccc3c(c2)CCN3C(=O)CC)CC1	2%	30	-3%	-4%	0%
O=C(CSc1nc2[nH]ncc2c(=O)n1-c1ccc(Cl)c(Cl)c1)NCc1ccccc1Cl	?	-21	?	?	?
CCc1nnc(NC(=O)CCC(=O)N2CCN(Cc3ccc(F)cc3)CC2)s1	-4%	22	-26%	-4%	10%
CCOc1ccc([C@@H]2CC=C(C(=O)O)[C@H](c3cccc(Cl)c3)N2S(=O)(=O)c2ccc(C)cc2)cc1	12%	40	?	?	4%
Cc1ncccc1C(=O)N1CCCC(c2cc(C(=O)Nc3ccc(C(C)(C)C)cc3)no2)C1 (centres undefined)	?	-19	13µM*	12µM*	21µM*
CC(=O)NCC(=O)NNC1CC(=O)N(c2cccc(Cl)c2)C1=O (centres undefined)	0%	18	4%	-1%	0%
CC(C)(C)OC(=O)NCc1ccc(NC(=O)c2nc[nH]c2C(=O)N[C@@H](Cc2ccccc2)C(=O)OCc2ccccc2)cc1	?	-65*	?	?	?
O=C(CCCc1cccs1)Nc1nc(-c2ccc(F)cc2)cs1	-22%	-18	?	8.2µM*	-19%
CCN(CC(=O)Nc1ccc(NC(C)=O)cc1)C(=O)C1(c2ccccc2)CC1	13%	-6	15%	3%	5%
COc1ccc2oc3cc(C)[n+]([O-])c(-c4ccc(Br)cc4)c3c2c1	-5%	-3	?	0.0082µM*	-8%
CCn1c2ccccc2c2cc(NC(=O)CN(C)CC(=O)Nc3ccc(N4CCOCC4)cc3)ccc21	26µM*	?	?	23µM*	-8%
Clc1cc(Br)ccc1OCCCNCc1ccccc1	?	-101*	21µM*	?	23µM*
COc1ccccc1CNC(=O)C1(C)CCN1C(=O)Cc1ccc(-c2ccccc2)cc1 (centres undefined)	?	-23	16µM*	15µM*	?
CCOC(=O)[C@]12CCCC=C1N(Cc1ccc(Cl)cc1Cl)C(=O)[C@H](CC(=O)NCCCOC)C2	-29%	-14	?	16µM*	-15%
C[C@H]1COC(=O)[C@H](Cc2ccc(F)cc2)CC/C=C/C[C@@H](CC(=O)N[C@@H](CO)Cc2ccccc2)C(=O)N1	0%	-1	12µM*	16µM*	0%
CC(=O)Cc1nsc(NC(=O)c2ccc(F)cc2)n1	-4%	0	-16%	0%	-1%
COc1cc2nc(Nc3ccc(F)cc3)nc(N)c2cc1OC	7%	.	6.5µM*	4.6µM*	1%
O=C(Nc1ccc(Oc2ccccc2)cc1)c1ccc(F)c(S(=O)(=O)N2CCN(c3ccccc3F)CC2)c1	.	.	5.8µM*	4.6µM*	.
CCc1nc(OCC(=O)c2ccccc2)c(C#N)c2c1COC(C)(C)C2	0%	-8	?	18µM*	5%
Cn1c(=O)oc2cc(S(=O)(=O)Nc3ccc(Cl)cc3)ccc21	-21%	16	-27%	-24%	-22%
O=[N+]([O-])c1ccc(S(=O)(=O)Nc2nnc(C(F)(F)F)s2)cc1	-6%	5	-11%	10%	-1%
CC(OC(=O)Cn1ccccc1=O)C(=O)Nc1cc(Cl)cc(Cl)c1 (centres undefined)	-2%	-11	?	7%	1%
CC(C)CCNC(=O)Cn1c(SCc2cccc(F)c2)nc2ccncc21	.	.	2%	?	.
SMILES	HT1080 IDH1KD tx	IL-1B inflam inh	DT40 TDP1 CPT	TDP1 cell noCPT	HT1080NT lethal
Cc1ccc(C(=O)Nc2ccccc2-c2ccccc2)cc1S(=O)(=O)Nc1cccc(C)c1C	?	?	?	21µM*	?
CCNC(=O)N1CCC(n2nccc2NC(=O)CCCc2ccccc2)CC1	2%	0	5%	31%	1%
CC(C)OCCCNC(=O)c1ccc2c(=O)n(Cc3ccc4c(c3)OCO4)c(=S)[nH]c2c1	11%	6	0%	-11%	9%
COc1ccc(CCN2CC(C(=O)N(C)CC(=O)Nc3ccc(F)c(F)c3F)CC2=O)cc1OC (centres undefined)	3%	17	5%	-3%	4%
COc1ccccc1Cc1c(-c2ccco2)nc2c(C)cc(Br)cn12	3.7µM*	-13	2.9µM*	5.8µM*	3.3µM*
Cc1cc(C)c(S(=O)(=O)N(C)CC(=O)NC2CCCC2)c(C)c1	?	-5	?	-14%	8%
COc1ccccc1CCNC(=O)C(=O)NCC(c1ccco1)S(=O)(=O)c1ccc(C)cc1 (centres undefined)	.	.	21µM*	?	.
COCCN(CCOC)Cc1c(C)[nH]c2c(C)c(C)ccc2c1=O	12%	-4	1%	-4%	13%
CC(=O)c1c(C(C)=O)c(C)n(NC(=O)c2ccc(Cl)cc2)c1C	-7%	5	?	2%	-5%
ON=C1C2CC=C(c3ccccc3)C1CCC2 (centres undefined)	3%	-58*	?	-26%	-1%
CSc1ccc(CN2C(=O)C(F)(F)Oc3c(C(C)=O)cccc32)cc1	-1%	-7	18µM*	16µM*	-1%
CCOC(=O)c1ccc(N2C(=O)c3[nH]nc(-c4ccc(OCC)cc4)c3C2c2ccc(OC)cc2OC)cc1 (centres undefined)	.	.	21µM*	18µM*	.
CN(C)CCCn1c2c(c(SCC(=O)Nc3cccc4ccccc34)nc1=O)CCCC2	-6%	-97*	-6%	-16%	-4%
O=C(NCC(c1cccnc1)N1CCOCC1)C1CCCCC1 (centres undefined)	0%	7	17%	-5%	2%
COc1ccccc1CNC(=O)c1ccc2ccccc2n1	7%	-20	-28%	?	-8%
COc1cccc(NC(=O)Cn2c(=O)n(Cc3ccc(C(=O)NCc4ccc(C)cc4)cc3)c(=O)c3ccccc32)c1	.	.	-9%	-10%	.
CN1C(=O)/C(=C\c2ccccc2OCc2ccccc2)SC1=S	0%	26	-4%	-6%	0%
COc1ccc(Nc2oc(/C=C/c3ccc(OC)c(OC)c3)nc2C#N)cc1	.	.	19%	-3%	.
Cc1ccc(-n2ncc3c(Nc4ccccc4C)ncnc32)cc1	.	.	?	16µM*	.
